Experimental data published in publication PMC10668032, “Altered binding affinity of SIX1-Q177R correlates with enhanced WNT5A and WNT pathway effector expression in Wilms tumor”.
Whole data set: some 33,000 sequences, median “e-score” near -0.05, cut for the highest 2% near 0.38. The sample holds the highest values, similar sequences and a random draw of the others, so the mix is not that of the screen.

Target: T1, SIX1-Q177R homeodomain (human, UniProt Q15475 108-198, Q177R)
T1 sequence: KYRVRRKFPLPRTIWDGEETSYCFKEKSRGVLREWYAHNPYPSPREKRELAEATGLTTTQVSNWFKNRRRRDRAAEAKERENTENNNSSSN
Test: universal protein binding microarray; Universal all-10-mer PBM (8x60K, AMADID 030236), 300 nM GST-tagged protein, Alexa Fluor 488 anti-GST; buffer, salt, pH and temperature not stated (as in Berger); high values mean tight binding
Details: protein: ivt; tags: N-terminal GST; dsDNA, one strand shown
How it was run: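 Binding of GST-tagged homeodomains is given as 8-mer E-scores from the Universal PBM Analysis Suite. The proteins were produced by in vitro transcription/translation, quantified by anti-GST western blot against a recombinant GST standard curve, and applied in duplicate at 300 nM final concentration to universal 'all 10-mer' protein binding microarrays (8×60K format).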

Row | Sequence | binding signal [E-score]
1 | ACACCTCA | 0.452 ± 0.0073
2 | GGTGTTTA | 0.4563 ± 0.00286
3 | CCCCCCGG | 0.254 ± 0.0183
4 | CGTATCCA | 0.159 ± 0.0161
5 | ACCCTGGG | 0.238 ± 0.00896
6 | ATTGACAC | 0.438 ± 0.0129
7 | CCCGCCGG | 0.245 ± 0.0587
8 | CGCGGGTA | 0.273 ± 0.00467
9 | CTGGGTAC | 0.278 ± 0.0111
10 | ACACCTGC | 0.4582 ± 0.00372
11 | CACACTGG | 0.264 ± 0.0213
12 | CACTCCAG | 0.225 ± 0.00445
13 | CCGGATAC | 0.262 ± 0.00585
14 | ATATGGTG | 0.245 ± 0.0104
15 | GACCCCTC | 0.26 ± 0.015
16 | GATACTGC | 0.158 ± 0.0138
17 | CGCGTCAG | 0.154 ± 0.00463
18 | CACACGCA | 0.32 ± 0.022
19 | CAACACTG | 0.323 ± 0.00702
20 | CACGGCCC | 0.215 ± 0.0365
21 | CTGCCCGC | 0.163 ± 0.0123
22 | GAGTCACC | 0.157 ± 0.0094
23 | ACACTTCT | 0.374 ± 0.0413
24 | ACACACTA | 0.267 ± 0.012
25 | CAGATACA | 0.313 ± 0.0113
26 | ACCCCGAT | 0.229 ± 0.00378

Row | Sequence | binding signal [E-score]
27 | AGGGGTAT | 0.3 ± 0.0125
28 | GGCGGGTA | 0.214 ± 0.0165
29 | AGCTCGTG | 0.244 ± 0.0101
30 | CCACTTCC | 0.16 ± 0.0569
31 | GAATACAC | 0.408 ± 0.0236
32 | ACACCCGG | 0.4824 ± 0.0027
33 | CCGGGTCA | 0.285 ± 0.0196
34 | CAACACGG | 0.38 ± 0.0301
35 | GTGCGCAC | 0.175 ± 0.0735
36 | GCGTATCC | 0.176 ± 0.00656
37 | ATTCGCAA | 0.162 ± 0.0131
38 | CCCCCGGC | 0.2104 ± 0.00182
39 | CACCACCA | 0.329 ± 0.0106
40 | ACACGATC | 0.385 ± 0.00771
41 | CCCCAAGG | 0.218 ± 0.0124
42 | ATAAACCC | 0.16 ± 0.0287
43 | TACGTACA | 0.18 ± 0.0207
44 | ACACTTCA | 0.313 ± 0.047
45 | CGGTGTGA | 0.434 ± 0.0168
46 | CTCAACAC | 0.393 ± 0.0141
47 | AAGGATCC | 0.178 ± 0.0155
48 | AGGACACT | 0.3795 ± 0.00235
49 | CGATACCG | 0.233 ± 0.0113
50 | AAGGTGTC | 0.4706 ± 0.00267
51 | AGGATCCC | 0.155 ± 0.0155
52 | GTGTGGAA | 0.193 ± 0.0214

Row | Sequence | binding signal [E-score]
53 | CACGCAAC | 0.227 ± 0.0168
54 | GAGGATAC | 0.235 ± 0.0473
55 | CCCCGACC | 0.15745 ± 0.000156
56 | AGGGAGTA | 0.178 ± 0.0384
57 | AGTTCGAA | 0.156 ± 0.011
58 | AGAGCGTG | 0.189 ± 0.00653
59 | CACACCGC | 0.412 ± 0.0184
60 | CACTCTGA | 0.239 ± 0.0406
61 | GGAAACAC | 0.374 ± 0.004
62 | CCGGTATC | 0.284 ± 0.0126
63 | CCATAACA | 0.2144 ± 0.000806
64 | CTAGGGTA | 0.236 ± 0.0217
65 | TGGGGTAA | 0.26 ± 0.0142
66 | ACCTGGTG | 0.322 ± 0.00697
67 | GAACACCA | 0.4685 ± 0.000778
68 | CCCTTTGC | 0.219 ± 0.0339
69 | CACCTCCA | 0.293 ± 0.0179
70 | ACTCCCAG | 0.262 ± 0.038
71 | AATACACG | 0.379 ± 0.0262
72 | AACACTAC | 0.381 ± 0.0184
73 | CCGTGTGC | 0.215 ± 0.0507
74 | CACACGTA | 0.262 ± 0.0227
75 | ACCCATCG | 0.179 ± 0.0324
76 | ACCCCATC | 0.245 ± 0.00929
77 | ACCCTTAA | 0.175 ± 0.0783
78 | CTCAGCAC | 0.185 ± 0.0185

Row | Sequence | binding signal [E-score]
79 | CTTAGGGA | 0.151 ± 0.0622
80 | AACACCAT | 0.457 ± 0.0053
81 | ACACGCTG | 0.389 ± 0.00589
82 | CCCCTAGC | 0.177 ± 0.00211
83 | GCGCACCC | 0.236 ± 0.0394
84 | CACACTGC | 0.258 ± 0.0222
85 | ACTCTACA | 0.296 ± 0.00689
86 | CCAACTAG | 0.223 ± 0.00917
87 | CAGGTGTC | 0.474 ± 0.0095
88 | GCGTACGC | 0.235 ± 0.0141
89 | ACCTAGAG | 0.175 ± 0.0492
90 | CCCGAAGG | 0.193 ± 0.0115
91 | ATCCCCCA | 0.24 ± 0.0099
92 | CCGCGAAA | 0.167 ± 0.0237
93 | CCCCCGAA | 0.238 ± 0.0222
94 | GATACACA | 0.191 ± 0.024
95 | AGGGCGTG | 0.169 ± 0.0301
96 | ACCAGTAC | 0.151 ± 0.0205
97 | AACGGTGT | 0.4669 ± 0.000509
98 | CGATACCA | 0.321 ± 0.00519
99 | CTCGGATA | 0.188 ± 0.0289
100 | AGATGGAG | 0.181 ± 0.00463
101 | AGTACACC | 0.4815 ± 0.00102
102 | CAGACACC | 0.456 ± 0.0151
103 | ACACGTTG | 0.331 ± 0.0165
104 | GTGTGCAA | 0.252 ± 0.0153

Row | Sequence | binding signal [E-score]
105 | CAACCACG | 0.155 ± 0.0108
106 | CGTGTCCC | 0.398 ± 0.0161
107 | GATACACC | 0.469 ± 0.00549
108 | ACCCTCGT | 0.1905 ± 0.000806
109 | CACGTTAC | 0.179 ± 0.0457
110 | CTGGAGTC | 0.1843 ± 0.00156
111 | GGGAACAC | 0.368 ± 0.0116
112 | AAACTACA | 0.184 ± 0.032
113 | CTACACGC | 0.4033 ± 0.000742
114 | GCGAACAC | 0.4086 ± 0.0011
115 | ACACTCTG | 0.404 ± 0.00495
116 | CATGACCC | 0.218 ± 0.0214
117 | CACCTCAG | 0.26 ± 0.0094
118 | ACCCGGTA | 0.236 ± 0.00419
119 | ATAGCGTG | 0.159 ± 0.0173
120 | GGCACCAC | 0.215 ± 0.0174
121 | GTTCCGGA | 0.175 ± 0.0199
122 | ACCGTGCC | 0.179 ± 0.0325
123 | AGCGACAC | 0.465 ± 0.00955
124 | GGCGAGAC | 0.168 ± 0.0212
125 | AGACACCT | 0.4528 ± 0.0033
126 | AGACACTG | 0.341 ± 0.0138
127 | ATGACACC | 0.4917 ± 0.00156
128 | AACACTGG | 0.37323 ± 0.000191
129 | GCGGTGTA | 0.4849 ± 0.00132
130 | AAGTGTGG | 0.169 ± 0.00659

Row | Sequence | binding signal [E-score]
131 | CGTGTTTA | 0.346 ± 0.0127
132 | GGATCCAA | 0.201 ± 0.0192
133 | CACTCGCA | 0.264 ± 0.0114
134 | AGGACACG | 0.349 ± 0.0239
135 | GTGCACCA | 0.246 ± 0.0146
136 | ACCCACAA | 0.151 ± 0.0489
137 | CGGTGTTA | 0.4847 ± 0.00334
138 | GGTGCACA | 0.268 ± 0.0361
139 | CCTCTTTA | 0.171 ± 0.0307
140 | ACAGGGTG | 0.222 ± 0.00416
141 | ATTCTACA | 0.181 ± 0.0191
142 | AATGGTAT | 0.227 ± 0.00525
143 | ACACCCCT | 0.4748 ± 0.00334
144 | CACTGGGC | 0.154 ± 0.00412
145 | CTTTGCAC | 0.16 ± 0.0373
146 | ACACTCCT | 0.391 ± 0.0158
147 | TCACTACA | 0.225 ± 0.0148
148 | CGCACGAC | 0.187 ± 0.0218
149 | CACGCCGG | 0.287 ± 0.0131
150 | ACCAACGC | 0.246 ± 0.0108
151 | CGAACCCC | 0.238 ± 0.0417
152 | AGGGTTAC | 0.162 ± 0.0418
153 | CAGACACA | 0.19 ± 0.0525
154 | ACTTACGC | 0.164 ± 0.00788
155 | TCGGGTAA | 0.194 ± 0.00451
156 | GATCCCCC | 0.368 ± 0.0192

Row | Sequence | binding signal [E-score]
157 | ACCACACA | 0.196 ± 0.00984
158 | CGACTCCC | 0.263 ± 0.056
159 | CAACCGTG | 0.187 ± 0.0215
160 | CTCCCCTA | 0.159 ± 0.0508
161 | CACTCTAC | 0.291 ± 0.0135
162 | ACGCCACG | 0.171 ± 0.0126
163 | CGTGCACG | 0.17 ± 0.0561
164 | ACCCCCAC | 0.282 ± 0.0258
165 | CAAGGATA | 0.184 ± 0.029
166 | CACTTGCA | 0.173 ± 0.0121
167 | ACGCCCAC | 0.208 ± 0.00669
168 | GCACAACA | 0.156 ± 0.0323
169 | ACGTAACA | 0.199 ± 0.0228
170 | CACTCATG | 0.244 ± 0.00471
171 | GAGAACAC | 0.3811 ± 0.000742
172 | CGTGTGAG | 0.276 ± 0.0289
173 | CACTATCC | 0.196 ± 0.0388
174 | AGACACGG | 0.377 ± 0.019
175 | GAGTACCC | 0.173 ± 0.00951
176 | CACCGGGA | 0.176 ± 0.00643
